Results taken from PubChem BioAssay AID2284139 (EPA ToxCast).
The source made the active and inactive calls. The calls were made as follows: active = hit-call score of the fitted dose curve at least 0.9, where 1 is the maximum; inactive = score below 0.9.

These compounds were tested against human ZAP70 Tyrosine Kinase, ZAP70 (gene 7535) (UniProt P43403) (assay: ERF_FR_ENZ_hZAP70: Eurofins (ERF) Enzymatic Radiometric [Km ATP] KinaseProfiler LeadHunter Assay for human ZAP70 Tyrosine Kinase).
Chain of human ZAP70 Tyrosine Kinase, ZAP70 (gene 7535) (P43403 whole entry, looked up): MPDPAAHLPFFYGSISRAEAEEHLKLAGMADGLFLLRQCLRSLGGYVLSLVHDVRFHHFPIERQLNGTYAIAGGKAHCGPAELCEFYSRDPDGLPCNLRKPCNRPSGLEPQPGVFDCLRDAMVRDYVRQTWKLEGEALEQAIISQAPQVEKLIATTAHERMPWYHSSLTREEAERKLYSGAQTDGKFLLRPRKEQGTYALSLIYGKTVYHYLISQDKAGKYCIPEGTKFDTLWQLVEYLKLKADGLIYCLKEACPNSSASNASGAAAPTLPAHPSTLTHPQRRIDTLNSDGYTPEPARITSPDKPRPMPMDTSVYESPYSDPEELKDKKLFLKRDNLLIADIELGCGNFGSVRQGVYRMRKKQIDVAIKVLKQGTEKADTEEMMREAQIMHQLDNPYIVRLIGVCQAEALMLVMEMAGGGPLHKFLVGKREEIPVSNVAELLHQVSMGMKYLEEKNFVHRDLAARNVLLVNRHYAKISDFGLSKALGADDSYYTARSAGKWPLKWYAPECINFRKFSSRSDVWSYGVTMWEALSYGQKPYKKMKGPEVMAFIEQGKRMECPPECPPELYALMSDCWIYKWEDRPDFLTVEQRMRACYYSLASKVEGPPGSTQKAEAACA
Procedure: ERF_FR_ENZ_hZAP70 is a biochemical, single-readout assay that uses extracted gene-proteins in a cell-free assay. Measurements were taken 0.25 hour after chemical dosing in a 96-well plate. See ZAP70 Human TK Kinase Enzymatic HTRF Assay [Km ATP], Cerep.ERF_FR_ENZ_hZAP70 is an assay component calculated from the ERF_FR_ENZ_hZAP70 assay. It is designed to measure enzyme activity using a type of enzyme reporter as detected by fluorescence intensity with HTRF technology.Data from the assay component ERF_FR_ENZ_hZAP70 was analyzed at the assay endpoint, ERF_FR_ENZ_hZAP70, in the positive analysis fitting direction relative to DMSO as the negative control and baseline of activity. Using a type of enzyme reporter, loss-of-signal activity can be used to understand changes in enzymatic activity as they relate to gene ZAP70. To generalize the intended target to other relatable targets, this assay endpoint is annotated to the kinase intended target family, where the subfamily is protein tyrosine kinase.
ZAP-70 (h) is incubated with 50 mM Tris pH 7.5, 0.1 mM EGTA, 0.1 mM Na3VO4, 0.1% […], 0.1 mg/mL poly(Glu, Tyr) 4:1, 10 mM MnCl2, 10 mM MgAcetate and [gamma-33P]-ATP (specific activity and concentration as required). The reaction is initiated by the addition of the Mg/ATP mix. […]
In the case of `O=C(/C=C/c1ccc(O)cc1)CC(=O)/C=C/c1ccc(O)cc1`, the outcome is reported as “inactive”.
